Experiment [1] can be described thus: qHTS assay for small molecule agonists of the p53 signaling pathway (AID 651631; calls by dose curve; also: nearly all actives have a fitted effect of over 15% in size; also: potency is read from the fitted curve at half-maximal effect). In a few lines:
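HCT-116 cells carrying a beta-lactamase reporter under p53 response elements were dosed with compound for 16 h at 37 °C. LiveBLAzer B/G FRET substrate was then added for 2 h at room temperature, and fluorescence intensity was read to detect pathway agonism.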

A short description of experiment [2]: qHTS assay for small molecules that induce genotoxicity in human embryonic kidney cells expressing luciferase-tagged ATAD5 (AID 651632). Also: nearly all actives have a fitted effect of over 15% in size. In a few lines:
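Luminescence read-out: after 16 hr compound exposure at 37C, ATAD5-luciferase HEK293T cells received Amplite, 30 min RT, then CCD imaging. A rise in signal marks genotoxic stress.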
A general note: Quantitative high-throughput screening tests each substance at several concentrations.

A short description of experiment [3]: qHTS assay for small molecule agonists of the p53 signaling pathway - cell viability (AID 651633; calls by dose curve;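 also: p53RE-bla HCT reporter cells with a stable beta-lactamase p53 reporter; series mostly up to about 83 µM; nearly all actives have a fitted effect of over 30% in size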). The gist of the method:
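Viability counter-read: CellTiter-Glo luminescence (30 min, room temperature) in the same p53RE-bla plates. These plates had been exposed to compounds for 16 h at 37 C.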

Experiment [4] can be described thus: qHTS assay for small molecule disruptors of the mitochondrial membrane potential - cell viability (AID 720634; calls by dose curve; also: nearly all actives have a fitted effect of over 20% in size; also: potency is read from the fitted curve at half-maximal effect). In a few lines: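 Luminescence from CellTiter-Glo (ATP content) gave viability in HepG2 cells, read in the same wells as the MMP dye assay after 1 hr compound exposure at 37 C.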
Experiment [5] in a line: qHTS assay for small molecule disruptors of the mitochondrial membrane potential (AID 720635). Also: potency is read from the fitted curve at half-maximal effect. The gist of the method: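 Mitochondrial membrane potential tracked with Mito-MPS dye, red aggregates (ex 540/em 590 nm) against green monomers (ex 490/em 535 nm). Compound treatment 1 hr at 37C, dye 30 min in HepG2.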
A short description of experiment [6]: qHTS assay to test for compound auto fluorescence at 590 nm (red) in HepG2 cells (AID 720674). The gist of the method:
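1 hr compound incubation on HepG2 cells, 37 C, 5% CO2; plate read ex 540 nm / em 590 nm; intensities reported as Rose Bengal sodium equivalents.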

The nature of experiment [7]: qHTS assay to test for compound auto fluorescence at 535 nm (green) in HepG2 cells (AID 720675).
Experiment [8] in a line: qHTS assay to test for compound auto fluorescence at 460 nm (blue) in HEK293 cells (AID 720678). In a few lines:
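Triamterene serves as the blue fluorophore standard. Compound signal at 405/460 nm is read in HEK293 wells (2,000 cells, 10% dialyzed FBS) after overnight treatment at 37C.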

Experiment [9] is described as follows: qHTS assay to test for compound auto fluorescence at 590 nm (red) in HEK293 cells (AID 720679). The gist of the method:
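We plated HEK293 cells in 10% dialyzed FBS medium, let them adhere for 4-5 hr, then added 23 nL compound. Overnight at 37C and 5% CO2 preceded fluorescence measurement at 540/590nm.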

The nature of experiment [10]: qHTS assay to test for compound auto fluorescence at 535 nm (green) in HEK293 cells (AID 720680).
Experiment [11] can be described thus: qHTS assay to test for compound auto fluorescence at 460 nm (blue) in HEK293 cell free culture (AID 720681). The gist of the method:
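Blue fluorescence (Ex 405/Em 460 nm, triamterene-equivalent) was read immediately after pin transfer of compound or DMSO into medium (DMEM, 10% FBS) without cells.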

Experiment [12] in a line: qHTS assay to test for compound auto fluorescence at 535 nm (green) in HEK293 cell free culture (AID 720682). The gist of the method: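 Green-label autofluorescence (485 nm excitation, 535 nm emission) measured on compound added to cell-free culture medium (DMEM, 10% FBS). Output is expressed relative to fluorescein.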
The nature of experiment [13]: qHTS assay to test for compound auto fluorescence at 590 nm (red) in HEK293 cell free culture (AID 720683). The gist of the method: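 Red-channel autofluorescence of compounds in culture medium (DMEM, 10% FBS), no cells, measured at 540/590 nm. Rose Bengal sodium is the reference fluorophore for equivalence.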
Experiment [14] is described as follows: qHTS assay to test for compound auto fluorescence at 590 nm (red) in HepG2 cell free culture (AID 720684). The gist of the method: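 Cell-free; medium MEM + 10% FBS; compound or DMSO added by pintool; read Ex 540/Em 590 nm; Rose Bengal sodium as red reference fluorophore.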
Experiment [15] in a line: qHTS assay to test for compound auto fluorescence at 460 nm (blue) in HepG2 cell free culture (AID 720685). In a few lines: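 Cell-free plates of MEM plus 10% FBS received 23 nL compound or DMSO vehicle; blue-channel (405/460 nm) intensity scored against triamterene as reference fluorophore.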
Experiment [16] is described as follows: qHTS assay to test for compound auto fluorescence at 535 nm (green) in HepG2 cell free culture (AID 720686).
Experiment [17] is described as follows: qHTS assay to test for compound auto fluorescence at 460 nm (blue) in HepG2 cells (AID 720687). The gist of the method: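 Blue-channel autofluorescence (Ex/Em 405/460 nm, triamterene-equivalent) was measured after 1 hr compound exposure at 37 C, 5% CO2. Cells were HepG2, plated overnight at 37 C in MEM plus 10% FBS.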
The target of experiment [18] is Glucocorticoid receptor (Homo sapiens) (UniProt P04150). Nature of the experiment: qHTS assay to identify small molecule agonists of the glucocorticoid receptor (GR) signaling pathway (AID 720691; active = well fitted activation curve with a large enough effect in the signal ratio in the repeat runs, not every such curve was filed as active; the % refers to the signal ratio). In a few lines:
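HeLa GR-bla reporter line; cells pre-incubated 4 h, compound in DMSO 18 h at 37 C; LiveBLAzer B/G FRET substrate 2 h RT; fluorescence intensity read-out.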

A short description of experiment [19]: qHTS assay for small molecules that induce genotoxicity in human embryonic kidney cells expressing luciferase-tagged ATAD5 - cell viability (AID 651634; calls by dose curve; also: nearly all actives have a fitted effect of over 25% in size). The gist of the method: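 HEK293T ATAD5-luc cells, 2,000/well; compound 15.5 hr, 37C/5% CO2; CellTiter-Fluor 30 min, 37C; fluorescence read.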
The target of experiment [20] is Glucocorticoid receptor (Homo sapiens) (UniProt P04150). As to the kind of experiment: qHTS assay to identify small molecule antagonists of the glucocorticoid receptor (GR) signaling pathway (AID 720692; active = well fitted inhibition curve with a large enough effect in the signal ratio in the repeat runs, not every such curve was filed as active; the % refers to the signal ratio). In a few lines: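 Read-out: beta-lactamase FRET substrate fluorescence, 2 h at room temperature, in HeLa cells stably carrying a GRE-driven bla reporter. Compounds were co-incubated with 5 nM dexamethasone agonist (final) for 18 h at 37 C.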

Where “and” joins values, the source holds several entries; their conditions need not be identical. Identical values can stand only once. Records with an inconclusive call do not appear. Some structures have more than one record in an assay (separate samples or runs), and their calls can disagree. Calls of active or inactive are those of the source. Unless noted, calls follow the shape of the dose curve; as a rule, active = well fitted curve in the direction sought with a large enough effect in the repeat runs; inconclusive = weak or mixed curves; inactive = no such curve, though single readings can be large; an effect the other way counts as inactive or inconclusive.

Glucocorticoid receptor (Homo sapiens), sequence (P04150 whole entry, looked up): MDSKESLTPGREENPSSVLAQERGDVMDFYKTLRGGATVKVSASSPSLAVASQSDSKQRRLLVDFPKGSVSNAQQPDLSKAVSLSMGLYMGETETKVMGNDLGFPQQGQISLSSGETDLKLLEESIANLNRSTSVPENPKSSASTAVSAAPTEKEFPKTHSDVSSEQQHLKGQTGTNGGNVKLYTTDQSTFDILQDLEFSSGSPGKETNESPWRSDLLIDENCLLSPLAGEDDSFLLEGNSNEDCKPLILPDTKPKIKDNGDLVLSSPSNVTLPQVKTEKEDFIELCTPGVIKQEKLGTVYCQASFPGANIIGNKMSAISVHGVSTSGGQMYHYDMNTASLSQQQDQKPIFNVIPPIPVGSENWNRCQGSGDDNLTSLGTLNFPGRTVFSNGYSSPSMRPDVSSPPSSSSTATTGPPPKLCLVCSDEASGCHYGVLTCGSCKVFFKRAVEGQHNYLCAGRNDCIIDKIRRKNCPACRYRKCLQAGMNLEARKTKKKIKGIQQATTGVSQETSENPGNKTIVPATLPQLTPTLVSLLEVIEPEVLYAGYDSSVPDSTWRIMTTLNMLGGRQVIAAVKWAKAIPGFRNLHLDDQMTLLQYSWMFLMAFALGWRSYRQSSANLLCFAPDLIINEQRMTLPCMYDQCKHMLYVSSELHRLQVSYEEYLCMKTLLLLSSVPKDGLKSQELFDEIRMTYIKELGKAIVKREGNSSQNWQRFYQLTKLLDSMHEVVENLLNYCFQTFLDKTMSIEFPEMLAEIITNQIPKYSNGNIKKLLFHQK

Regarding `C=C(Cl)CCl`, the Potency result in [1], in [3], in [4], in experiment [5] and in [18] was “inactive” in each case. Moreover, the result in experiment [2], in experiment [6], in [7], in [8], in experiment [9] and in experiment [10] was inactive. The compound was classed as inactive in experiment [11], in experiment [12], in [13], in experiment [14], in experiment [15] and in experiment [16]. The result in experiment [17] was inactive.

Regarding `OCC(Cl)CCl` (stereo not drawn), the Potency result in experiment [1], in experiment [3], in experiment [4], in [5] and in experiment [18] was “inactive” in each case. For the same compound, the compound was called inactive in experiment [2], in [6], in experiment [7], in experiment [9], in [10] and in experiment [11]. Moreover, the result in experiment [12], in experiment [13], in [14], in experiment [15] and in [17] was inactive.

For `O=C1C2CC=CCC2C(=O)N1SC(Cl)(Cl)Cl` (stereo not drawn), the Potency is 5.96 µM (active) in [1]; 29.8 µM (active) and inactive and 60.1 µM (active) in experiment [4]; 8.41 µM (active) and 43.1 µM (active) and 8.49 µM (active) in experiment [5]. Further, the compound was classed as inactive in [2], in experiment [6], in [7], in [9], in [10] and in experiment [11]. Moreover, the outcome in [12], in experiment [14], in experiment [15], in experiment [16] and in [17] was inactive. Besides, in [3], the Potency result was “inactive”.

On to `COP(=O)(OC)O/C(C)=C/C(=O)N(C)C`, for which the Potency result in [1] and in experiment [3] was “inactive” throughout. Also, the compound was classed as inactive in experiment [2], in experiment [6], in experiment [7], in [8], in experiment [9] and in [10]. Moreover, the result in [11], in experiment [12], in experiment [13], in [14], in experiment [15] and in experiment [16] was inactive.

Turning to `O=C(Cl)c1ccccc1`, the Potency result in [1], in experiment [3], in experiment [19] and in experiment [4] was “inactive” throughout. In addition, the outcome in experiment [2], in experiment [6], in experiment [7], in experiment [8], in [9] and in experiment [10] was inactive. Further, the compound was called inactive in experiment [11], in [12], in [13], in [15], in experiment [16] and in experiment [17].

In the case of `C=CCCC#N`, the Potency entry in experiment [1], in [3], in experiment [19], in experiment [4], in experiment [18] and in experiment [20] was “inactive” in each case. Besides, the result in [2], in experiment [6], in experiment [7], in experiment [8], in [9] and in experiment [10] was inactive. The outcome in experiment [11], in experiment [12], in experiment [14], in experiment [15] and in experiment [16] was inactive.

As for `COc1cccc(C=O)c1`, the Potency result in [1], in experiment [3], in experiment [19], in experiment [4] and in [18] was “inactive” each time. In addition, the result in [2], in experiment [6], in experiment [7], in experiment [8], in [9] and in [10] was inactive. In addition, the call in experiment [11], in [12], in [13], in [15] and in [17] was inactive.

Consider `CCC1(c2ccccc2)CCC(=O)NC1=O` (stereo not drawn), for which the Potency entry in experiment [1], in [3], in experiment [4] and in experiment [5] was “inactive” in each case. For the same compound, the call in experiment [2], in experiment [6], in experiment [7], in experiment [9], in experiment [10] and in [11] was inactive. The outcome in experiment [12], in experiment [13], in experiment [14], in [15], in experiment [16] and in experiment [17] was inactive.

The values above are taken from PubChem BioAssay (Tox21).
